Reference: PubChem BioAssay AID588430 (Broad Institute, 2011)
Entries with a potency or affinity are not part of this list. Results filed as inconclusive are left out. The source made the active and inactive calls.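 Rule for the calls: active = compound whose fitted half-maximal inhibition concentration is at most triple the top dose in every replicate run; inconclusive = runs disagree, or flat partial inhibition, or poor curve fit; inactive = every run inactive: flat, opposite effect, or too weak.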

These compounds were tested against Cyclin-dependent kinase 5 activator 1 (Homo sapiens) + Cyclin-dependent kinase 5 (Homo sapiens) (UniProt Q15078+Q00535) (assay: CDK5-p25 kinase inhibitors, specificity check, dose response, selectivity assay for GSK-3 alpha inhibitor project, biochemical, microfluidic mobility shift, dry powder (AID 588430)). Details: Caliper mobility shift, peptide conversion; series mostly up to 35 µM.
Sequence of Cyclin-dependent kinase 5 activator 1 (Homo sapiens) + Cyclin-dependent kinase 5 (Homo sapiens) (Q00535 whole entry, looked up): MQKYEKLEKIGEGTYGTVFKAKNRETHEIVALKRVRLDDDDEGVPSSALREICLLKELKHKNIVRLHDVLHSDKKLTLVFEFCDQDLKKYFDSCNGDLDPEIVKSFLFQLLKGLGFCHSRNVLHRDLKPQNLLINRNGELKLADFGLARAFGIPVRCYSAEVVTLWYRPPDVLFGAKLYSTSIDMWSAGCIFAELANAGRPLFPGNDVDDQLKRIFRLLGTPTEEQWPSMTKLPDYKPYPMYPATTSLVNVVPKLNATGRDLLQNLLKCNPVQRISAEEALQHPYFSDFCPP
Sequence of Cyclin-dependent kinase 5 activator 1 (Homo sapiens) + Cyclin-dependent kinase 5 (Homo sapiens) (Q15078 whole entry, looked up): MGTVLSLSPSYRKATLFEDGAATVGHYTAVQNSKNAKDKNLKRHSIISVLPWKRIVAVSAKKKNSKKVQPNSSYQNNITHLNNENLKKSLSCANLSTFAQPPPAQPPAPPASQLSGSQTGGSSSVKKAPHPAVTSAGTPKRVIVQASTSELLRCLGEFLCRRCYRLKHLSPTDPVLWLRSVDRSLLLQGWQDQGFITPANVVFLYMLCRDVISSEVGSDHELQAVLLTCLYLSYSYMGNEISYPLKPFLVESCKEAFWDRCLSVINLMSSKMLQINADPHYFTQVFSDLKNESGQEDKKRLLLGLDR

outcome, inactive:
O=C(Nc1ccsc1C(=O)NC1CCCCC1)c1ccc(F)cc1
Fc1ccc(CSc2nnc(-c3ccncc3)o2)cc1
Nc1nonc1-n1nnc(C(=O)N/N=C/c2ccccc2Cl)c1CN1CCOCC1
Nc1nc(NCCCN2CCOCC2)nc(Nc2cccc(Cl)c2)c1[N+](=O)[O-]
CCOC(=O)c1ccc2ncc(C(=O)OCC)c(Nc3ccc(N4CCOCC4)cc3)c2c1
c1ccc(-c2nc(NCCCn3ccnc3)c3ccccc3n2)cc1
CN(C)Cc1c(C(=O)N/N=C/c2ccncc2)nnn1-c1nonc1N
COc1ccc(OC)c(/C=N/NC(=O)c2nnn(-c3nonc3N)c2-c2cccs2)c1
